# Source: ChEMBL document CHEMBL4513149, “CO-ADD screening of MMV (CH) - MMV compounds” (2021)
# Potency and affinity values are given separately.
# Test system: Cryptococcus neoformans
# Details: Concentration 20 uM; ASSAY_TEST Inhibition of Fungal Growth; detection method Resazurin; Absorption (OD600-OD570); plate type 384well; NBS; CORNING #3640
row,Structure (SMILES),Inhibition [%]
1,CC(C)(C)OC(=O)N1CCC(Cn2nc(-c3cnc4ccccc4c3)c3c(N)ncnc32)CC1,-9.75
2,CCCS(=O)(=O)N1CCC(CO)(Cc2ccccc2C(F)(F)F)CC1,-2.93
3,Nc1nc(N)c2c3c(sc2n1)CN(Cc1ccccc1)CC3,-1.76
4,COc1ccc(Nc2ccccc2NC(=O)c2ccc(O)nc2)cc1,-7.76
5,CCOc1ccc(-c2nc(NC(=O)CS(=O)(=O)c3ccccc3)sc2C)cc1,-9.26
6,COc1ccc2nc(C)cc(OCC(=O)Nc3ccccc3OC)c2c1,-5.56
7,Cc1cccc(Cn2ccc(NC(=O)c3ccc4c(c3)OCO4)n2)c1,3.81
8,Nc1ncc(-c2cn[nH]c2)cc1-c1nc2cc(Cl)cnc2[nH]1,-3.87
9,c1ccc(Oc2ccc(-c3cc(CN4CCOCC4)[nH]n3)cc2)cc1,-6.41
10,OC[C@H]1O[C@@H](n2c3ccc(Cl)cc3c3c(-c4cc5ccccc5o4)ncnc32)C(O)[C@H]1O (stereo partly specified),3.55
11,COc1cccn2c(C(=O)N3CCCCC3)c(C(F)(F)F)nc12,-6.15
12,Nc1cccnc1Nc1ccc(Cl)cc1,-10.6
13,CC(C)(C)c1cc(C(=O)Nc2cccnc2)cc(C(=O)Nc2cccnc2)c1,-7.29
14,CNC(=O)CNc1nc(-c2ccccn2)nc2scc(-c3ccccc3)c12,-5.07
15,O=C1Nc2ccc(Br)cc2C12NCCc1c2[nH]c2ccccc12 (stereo unspecified),-1.68
16,COc1ccc(C2=NN(C3CCCCCC3)C(=O)C2(C)C)cc1OCCCCOc1ccc(-c2nn[nH]n2)cc1,-17.73
17,O=S(=O)(c1ccc(Cl)cc1)N1CCN(C(=S)NCc2ccco2)CC1,-0.21
18,CS(=O)(=O)c1ccc(C(=O)N(CC2CCCO2)c2nc3ccccc3s2)cc1[N+](=O)[O-] (stereo unspecified),-10.33

row,Structure (SMILES),Inhibition [%]
1,Cc1cc(NC(=O)c2ccc(S(=O)(=O)N(Cc3ccccc3)C(C)C)cc2)no1,-4.62
2,COc1ccc(Oc2ccc([C@@H](C)N(C)c3ncc4c(N)nc(N)nc4n3)cc2)cc1,-6.67
3,COc1ccc(C2=NCCN2)cc1-c1cn(-c2cccc(C3=NCCN3)c2)nn1.O=C(O)C(F)(F)F.O=C(O)C(F)(F)F,-2.18
4,FC(F)(F)c1cccc(-c2nc3c(NCc4ccncc4)nccc3[nH]2)c1,5.66
5,COc1ccc(OC(C)C(=O)Nc2ccc(Cl)cc2C)cc1 (stereo unspecified),5.96
6,Nc1ncc(-c2ccc(C(F)(F)F)nc2)cc1-c1ccc(C(F)(F)F)nc1,-5.78
7,CCCCOC(=O)Nc1cc2nc(C3CCCCC3)[nH]c2cc1N1CCCC1,-8.19
8,N#Cc1ccc(-c2cnc(N)c(-c3ccc(C(N)=O)cc3)n2)cc1,-3.91
9,Cl.NCCCC(N)(C(=O)O)C(F)F.O (stereo unspecified) [EFLORNITHINE HYDROCHLORIDE],-9.22
10,CCCCc1ccc(NC(=O)Nc2ccc(O[C@H]3CCCC[C@@H]3N(C)c3ccccc3)c(F)c2)cc1,-1.2
11,CC(C(=O)N1CCCC1)N1CCN(S(=O)(=O)c2ccc(C(C)(C)C)cc2)CC1 (stereo unspecified),-10.06
12,COc1ccc(CCN2CCC(NCc3cccc(N(C)C)c3)CC2)cc1,-2.71
13,CC(C)(C)c1cc(C(=O)N2CCN(c3nccnc3C#N)CC2)n(Cc2ccccc2)n1,1.25
14,COc1cc2ncnc(NC3CCN(Cc4ccccc4)CC3)c2cc1OC,4.42
15,CC1(COc2ccc(N3CCC(Oc4ccc(OC(F)(F)F)cc4)CC3)cc2)Cn2cc([N+](=O)[O-])nc2O1 (stereo unspecified),-2.75
16,Cc1ccccc1CN1CCC(O)(c2ccc(Cl)c(C(F)(F)F)c2)CC1,-6.41
17,CCOc1ccccc1NC(C)C(=O)Nc1cc(C(F)(F)F)ccc1N1CCOCC1 (stereo unspecified),-7.7
18,CC(C)(C)C(=O)N(CCCCCCN1C[C@H](O)[C@@H](O)[C@H](O)[C@H]1CO)C1CCCCCC1,-2.01
